Compound activity: PubChem, National Center for Advancing Translational Sciences (NCATS)
The list is not random: actives were taken first. Their share in the collection is about 12%.
Pf growth 48h – P. falciparum growth inhibition at 48 hours (one generation) | P. falciparum luciferase growth in erythrocytes, 48 h | Potency, µM (top dose mostly 28.7 µM), hits mostly inhibitors | actives 5.9% (n = 310,000) | AID 504832
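Growth was read as firefly luciferase luminescence after a 48 h, 37 C, 5% CO2 exposure of compounds to reporter-bearing P. falciparum cultures (0.1% parasitemia, 2% hematocrit final) in Albumax-supplemented RPMI 1640.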
HCV inhibitor – inhibitors of hepatitis C virus infection. Potency, µM (series often up to 41.8 µM), actives largely listed as inhibitors. Huh7.5.1 HCVcc-Cre infection, luciferase reporter, 44 h. actives 3.4% (n = 340,000)
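Whole-lifecycle infectious HCVcc-Cre system; cells 1,000/well, compound then virus (~0.5 moi) added 4 h after plating, 44 h culture. Luciferase read 15 sec following 15 min substrate incubation, room temp.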
Pf growth 96h – P. falciparum growth inhibition at 96 hours; P. falciparum luciferase reporter growth, 96 h; Potency, µM (highest dose often 28.7 µM), hits mostly inhibitors; actives 6.9% (n = 320,000)
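Two parasite generations (96 h, 37 C, 5% CO2) of compound exposure in infected erythrocytes (0.05% parasitemia, 2% hematocrit). Luciferase-reporter P. falciparum; decreased luminescence indicates inhibited growth, aimed at apicoplast-acting delayed death.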
AMA1-RON2 inh – inhibitors of Plasmodium falciparum AMA1-RON2 interaction; AlphaScreen AMA1-biotinylated RON2 peptide binding; Potency, µM (top dose mostly 58.2 µM), hits mostly inhibitors; actives 0.2% (n = 360,000); note: nearly all actives have a fitted effect of over 45% in size
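AMA1 (3D7) with his tag at 25 nM final met compounds first, then biotinylated RON2 peptide at 25 nM; detection used donor plus acceptor beads, 10 µg/mL apiece, read by AlphaScreen after 30 min at room temperature.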
SARS PLpro yeast – SARS-CoV PLP inhibition in yeast. S. cerevisiae expressing SARS-CoV PLpro, growth rescue. Potency, µM (highest dose often 32.9 µM), actives largely listed as activators. actives 0.19% (n = 330,000). AID 485353; calls by dose curve; note: nearly all actives have a fitted effect of over 55% in size
NS1 inh – blocks influenza NS1 protein function; actives 0.4% (n = 270,000); Potency, µM (highest dose often 46.1 µM); calls by dose curve; note: actives are rising curves; nearly all actives have a fitted effect of over 50% in size
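S. cerevisiae expressing influenza A NS1, grown in glucose, washed, then diluted 1:100 into pH 6.0 -URA galactose medium with 23 nl compound. Growth recovery read as OD600; NS1-free strain serves as control.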
Of the large screens only hits and unclear results are named; the others gave an inactive call. Unless noted, calls come from the whole dose curve; as a rule, active = well fitted curve in the direction sought with a large enough effect; inconclusive = small, poorly fitted or top-dose-only effect, or another doubt; inactive = no such curve, though single readings can be large; an effect the other way counts as inactive or inconclusive.

COc1cc(C(=O)NCC2CCCN2S(=O)(=O)c2cccs2)cc(OC)c1OC (configuration not stated)	Pf growth 48h 11.7µM, Pf growth 96h inconclusive (no result: NS1 inh)
COc1ccc(/C=C/C(=O)NC(=S)NNC(=O)c2ccco2)cc1	HCV inhibitor inconclusive, Pf growth 96h 10µM
N=c1c2c(-c3ccccc3)c(-c3ccccc3)n(Cc3ccco3)c2ncn1CCN1CCOCC1	Pf growth 48h inconclusive, HCV inhibitor inconclusive
O=C(CN1CCN(c2ccccn2)CC1)Nc1ccc([N+](=O)[O-])cc1C(=O)Nc1ccccc1F	Pf growth 48h inconclusive, HCV inhibitor 11µM
CS/C(Nc1cc(Cl)ccc1Cl)=C(/C#N)C(=O)c1ccco1	Pf growth 48h 3.29µM, Pf growth 96h 5.86µM
CCOc1ccc(CN2CCN(Cc3cccc4nonc34)CC2CCO)cc1 (configuration not stated)	Pf growth 96h 14.7µM
O=C(c1ccoc1)N1CCN(c2cc(-c3ccccc3)nc3cc(-c4ccc(Br)cc4)nn23)CC1	none (no result: Pf growth 48h, HCV inhibitor, Pf growth 96h, SARS PLpro yeast, NS1 inh)
CCC(c1nnnn1Cc1ccccc1)N1CCN(C(=O)c2ccco2)CC1 (configuration not stated)	NS1 inh inconclusive
COc1ccc(-c2noc(N3CCC(C(=O)N4CCN(c5ccccn5)CC4)CC3)n2)cc1	Pf growth 48h inconclusive, HCV inhibitor 4.5µM, Pf growth 96h inconclusive
CCOC(=O)c1nc(C)sc1-c1ccnn1S(=O)(=O)c1cccc(Cl)c1	none
Cc1cc(OCCN2CCOCC2)ccc1C(C)C	none
NS(=O)(=O)c1ccc(CCNC(=O)CNC(=O)C2CCCCC2)cc1	Pf growth 96h 12µM
O=C(CCNC(=O)c1ccccc1Cl)Nc1ccncc1	none
O=C(CNC(=O)c1ccc2c(c1)OCCO2)N=Nc1c(O)[nH]c2ccccc12	HCV inhibitor inconclusive
CC(=O)c1ccc(Oc2ccc(C(C)=O)cc2)cc1	Pf growth 96h inconclusive
Cc1nn(C)c(NC(=O)c2ccccc2Cl)c1Cl	none
CN(N=Nc1nc[nH]c1C(=O)NN)C1CCCCC1	none (no result: Pf growth 48h, Pf growth 96h, SARS PLpro yeast, NS1 inh)
COc1ccccc1CCC(=O)N(Cc1ccccc1)c1c(N)n(Cc2ccccc2)c(=O)[nH]c1=O	Pf growth 48h inconclusive, HCV inhibitor 1.1µM, Pf growth 96h 8.3µM
COC(=O)C(c1ccccc1)C(C(=O)OC)c1ccccc1 (configuration not stated)	none
COc1cccc(NC(=S)N(CCN(C)C)C(C)c2ccco2)c1 (configuration not stated)	HCV inhibitor inconclusive, Pf growth 96h inconclusive
C=C1C(=O)O[C@H]2C[C@@H](C)[C@@H]3C=CC(=O)[C@@]3(C)C[C@H]12	Pf growth 48h 5.2µM, Pf growth 96h 8.3µM
O=C(NCCCCNC(=O)c1ccc(F)cc1)c1ccc(F)cc1	Pf growth 96h 2.6µM
CCOc1ccc(C2CC(c3cccc(Cl)c3)n3nc(N)nc3N2)cc1 (configuration not stated)	Pf growth 96h 3.7µM
CCOc1cc(N2CCOCC2)c(OCC)cc1NC(=O)c1ccc2ccccc2n1	Pf growth 48h 13.1µM, HCV inhibitor inconclusive, Pf growth 96h inconclusive
C=CCNC(=S)Nc1cccc(N)c1	HCV inhibitor inconclusive
COc1ccc(OCC(O)CNC(C)c2ccccc2)cc1 (configuration not stated)	Pf growth 96h inconclusive
O=c1c2ccccc2sn1-c1ccc(F)cc1	Pf growth 48h 10µM, HCV inhibitor inconclusive, Pf growth 96h inconclusive (no result: NS1 inh)
O=C(C1=C[C@@H](c2ccc(Br)cc2)C[C@@H](OCCCCO)O1)N1CCN(Cc2ccccc2)CC1	Pf growth 48h 8.3µM, Pf growth 96h 12µM
CCC(=O)Nc1ccc(N2CCN(C(=O)c3ccco3)CC2)c(Cl)c1	Pf growth 96h inconclusive, AMA1-RON2 inh inconclusive
O=C(Nc1nnc(/C=C/c2ccccc2)s1)c1ccco1	none
O=C(N/N=C1/CC2CCC1C2)c1cc2ccccc2cc1O (configuration not stated)	Pf growth 48h inconclusive, Pf growth 96h 9.3µM
COc1ccc(N2CCN(C(=O)c3cc(-c4cccs4)nc4ccccc34)CC2)cc1	Pf growth 48h inconclusive, HCV inhibitor inconclusive, Pf growth 96h inconclusive, AMA1-RON2 inh 13µM
CC(=O)Nc1ccc(NC(=O)C(C)OC(=O)C2CCN(S(=O)(=O)c3cccs3)CC2)cc1 (configuration not stated)	none
COc1ccc(C(=O)C2CCN(C(=O)c3ccc(F)cc3)CC2)cc1	HCV inhibitor 25.1µM, Pf growth 96h inconclusive
CC(C)n1c(SCC(=O)Nc2nc3ccccc3s2)nc2c1c(=O)n(C)c(=O)n2C	HCV inhibitor inconclusive (no result: Pf growth 48h, Pf growth 96h, SARS PLpro yeast, NS1 inh)
CCCCCCSc1ccc([C@@H]2[C@@H]3C(=O)N(C)C(=O)[C@@H]3[C@]3(C(=O)OC)CCCCN23)cc1OC	Pf growth 48h 3.29µM, Pf growth 96h 5.86µM (no result: NS1 inh)
O=C(NCCCCNC(=O)c1ccc(Br)cc1)c1ccc(Br)cc1	none
O=[N+]([O-])c1ccc(N/N=C/c2sc(N3CCOCC3)nc2-c2ccccc2)c(S(=O)(=O)Nc2ccccc2Cl)c1	Pf growth 48h 1.47µM, HCV inhibitor 3.55µM, Pf growth 96h inconclusive
NC(=O)NC(=O)C[n+]1cccc(/C=N/O)c1	Pf growth 96h 10µM (no result: NS1 inh)
Clc1ccc(OCc2nnc(SCc3nc4ccccc4[nH]3)n2Cc2ccco2)cc1	Pf growth 48h inconclusive, HCV inhibitor 10µM
CC(=O)Nc1sc2c(c1C(=O)N1CCOCC1)CCCCC2	Pf growth 96h 12µM
COc1cc(C(=O)NC(CCSC)C(=O)Nc2ccc(N3CCOCC3)cc2)cc(OC)c1OC (configuration not stated)	none (no result: Pf growth 48h, HCV inhibitor, Pf growth 96h, SARS PLpro yeast, NS1 inh)
Cc1sc2ncnc(N3CCN(CCOc4ccc(Cl)cc4)CC3)c2c1C	HCV inhibitor 10µM (no result: Pf growth 48h)
COc1ccc(C2=Nc3ccc(Br)cc3C(c3ccccc3)N2CC(=O)NN)cc1 (configuration not stated)	Pf growth 48h 13µM, NS1 inh inconclusive
C/C(CCC(C)C)=N\Nc1cc(C)c2ccccc2n1	Pf growth 48h inconclusive, Pf growth 96h 17µM (no result: NS1 inh)
COc1ccc(C(=O)Nc2nc(-c3ccccn3)cs2)cc1S(=O)(=O)N1CCOCC1	HCV inhibitor 11µM (no result: Pf growth 48h, Pf growth 96h, NS1 inh)
Cc1cc(NCCN2CCCCC2)n2c(nc3ccccc32)c1C#N	Pf growth 48h inconclusive, HCV inhibitor 7.1µM (no result: Pf growth 96h, AMA1-RON2 inh)
CCOC(=O)C1(C)NC(c2cccc(C)c2)C2C(=O)N(c3ccccc3)C(=O)C21 (configuration not stated)	NS1 inh inconclusive
COc1ccccc1CN1C[C@@H]2C[C@@H](c3ccc(C)c(C)c3)N3CCC[C@@]23C1=O	Pf growth 48h inconclusive, HCV inhibitor inconclusive, Pf growth 96h 10µM
COC(=O)c1c(NC(=O)c2c(C)noc2C)sc2c1CCCCCC2	none (no result: AMA1-RON2 inh)
CCNc1nc(NCC)nc(N(C#N)CCOc2ccccc2)n1	Pf growth 48h inconclusive, Pf growth 96h 5.22µM
CSCCNC(=O)C1(C)CCN1C(=O)c1cc(C)n(C)n1 (configuration not stated)	none (no result: Pf growth 48h, HCV inhibitor, Pf growth 96h, SARS PLpro yeast, NS1 inh)
